Out of some 5,500 compounds screened, about 2,000 (36%) were called active. Inconclusive results (about 18%) are left out. Cut-off read from the data, not from the text of the source: active = normalized growth mostly below about 0.91 (no sharp cut-off); inconclusive = no clear call, values can overlap the other calls; inactive = mostly above about 0.92. The list shows a part of the results.
Experiment: chemical genetic growth profiling, strain panel (AID 1159580);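 note: tested at 20 µM; growth read once vehicle control cultures reached saturation at 30 °C; 1 = growth at the plate median or of vehicle wells; lower values mean less growth of the strain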
Conditions: growth OD

Measured: normalized growth

CN(C)CCN(Cc1ccccc1)c1ccccn1
inactive: S. cerevisiae deletion strains, locus YJR075W, strain HOC1, active compounds read low 1.01 | S. cerevisiae deletion strains, locus YKL009W, strain mrt4, active compounds read low 0.993 | S. cerevisiae deletion strains, locus YKL068W, active compounds read low 0.969 | S. cerevisiae deletion strains, locus YKL085W, strain MDH1 (second series), active compounds read low 0.978 | S. cerevisiae deletion strains, locus YKL085W, strain MDH1, active compounds read low 0.978 | S. cerevisiae deletion strains, locus YKL160W, strain elf1, active compounds read low 1.03 | S. cerevisiae deletion strains, locus YKL190W, strain CNB1, active compounds read low 0.983 | S. cerevisiae deletion strains, locus YKR001C, strain vps1, active compounds read low 0.994 | S. cerevisiae deletion strains, locus YKR026C, strain gcn3, active compounds read low 1 | S. cerevisiae deletion strains, locus YKR091W, strain srl3, active compounds read low 1.01 | S. cerevisiae deletion strains, locus YLL001W, strain dnm1, active compounds read low 1.04 | S. cerevisiae deletion strains, locus YLL026W, active compounds read low 1.02 | S. cerevisiae deletion strains, locus YLL041C, strain sdh2, active compounds read low 1.01 | S. cerevisiae deletion strains, locus YLR027C, strain aat2, active compounds read low 1.01 | S. cerevisiae deletion strains, locus YLR039C, strain RIC1, active compounds read low 0.966 | S. cerevisiae deletion strains, locus YLR058C, strain SHM2, active compounds read low 0.999 | S. cerevisiae deletion strains, locus YLR102C, strain apc9, active compounds read low 0.986 | S. cerevisiae deletion strains, locus YLR113W, strain HOG1, active compounds read low 0.909 | S. cerevisiae deletion strains, locus YLR221C, strain rsa3, active compounds read low 0.988 | S. cerevisiae deletion strains, locus YLR258W, strain gsy2, active compounds read low 1.01 | S. cerevisiae deletion strains, locus YLR262C, strain YPT6 (second series), active compounds read low 1.02 | S. cerevisiae deletion strains, locus YLR262C, strain YPT6, active compounds read low 1.01 | S. cerevisiae deletion strains, locus YLR268W, strain sec22, active compounds read low 0.985 | S. cerevisiae deletion strains, locus YLR320W, strain mms22, active compounds read low 1.01 | S. cerevisiae deletion strains, locus YLR330W, strain CHS5, active compounds read low 0.999 | S. cerevisiae deletion strains, locus YLR342W, strain FKS1 (second series), active compounds read low 1.04 | S. cerevisiae deletion strains, locus YLR342W, strain FKS1, active compounds read low 1.02 | S. cerevisiae deletion strains, locus YLR357W, strain rsc2, active compounds read low 1.03 | S. cerevisiae deletion strains, locus YLR370C, strain arc18, active compounds read low 1.03 | S. cerevisiae deletion strains, locus YLR371W, strain rom2, active compounds read low 0.976 | S. cerevisiae deletion strains, locus YLR384C, strain iki3, active compounds read low 1.01 | S. cerevisiae deletion strains, locus YLR418C, strain cdc73, active compounds read low 1.02 | S. cerevisiae deletion strains, locus YML016C, strain PPZ1, active compounds read low 1.01 | S. cerevisiae deletion strains, locus YML032C, strain rad52, active compounds read low 0.978 | S. cerevisiae deletion strains, locus YML120C, strain ndi1, active compounds read low 1.02 | S. cerevisiae deletion strains, locus YML124C, strain tub3, active compounds read low 0.988 | S. cerevisiae deletion strains, locus YMR058W, strain fet3, active compounds read low 1.02 | S. cerevisiae deletion strains, locus YMR078C, strain ctf18, active compounds read low 0.988 | S. cerevisiae deletion strains, locus YMR125W, strain sto1, active compounds read low 1.02 | S. cerevisiae deletion strains, locus YMR129W, active compounds read low 1 | S. cerevisiae deletion strains, locus YMR205C, strain PFK2, active compounds read low 1.04 | S. cerevisiae deletion strains, locus YMR223W, strain ubp8, active compounds read low 1.02 | S. cerevisiae deletion strains, locus YMR231W, strain pep5, active compounds read low 1 | S. cerevisiae deletion strains, locus YMR263W, strain SAP30, active compounds read low 0.976 | S. cerevisiae deletion strains, locus YMR307W, strain GAS1, active compounds read low 1.06 | S. cerevisiae deletion strains, locus YNL067W, strain RPL9B, active compounds read low 0.985 | S. cerevisiae deletion strains, locus YNL071W, strain lat1, active compounds read low 1.01 | S. cerevisiae deletion strains, locus YNL128W, strain TEP1, active compounds read low 0.987 | S. cerevisiae deletion strains, locus YNL153C, strain GIM3, active compounds read low 0.995 | S. cerevisiae deletion strains, locus YNL183C, strain NPR1, active compounds read low 0.942 | S. cerevisiae deletion strains, locus YNL209W, strain ssb2, active compounds read low 1 | S. cerevisiae deletion strains, locus YNL233W, strain BNI4, active compounds read low 1.01 | S. cerevisiae deletion strains, locus YNL248C, strain rpa49, active compounds read low 1 | S. cerevisiae deletion strains, locus YNL250W, strain rad50, active compounds read low 0.96 | S. cerevisiae deletion strains, locus YNL271C, strain bni1, active compounds read low 0.953 | S. cerevisiae deletion strains, locus YNL298W, strain CLA4, active compounds read low 0.994 | S. cerevisiae deletion strains, locus YNL307C, strain MCK1, active compounds read low 0.989 | S. cerevisiae deletion strains, locus YNL322C, strain KRE1 (second series), active compounds read low 1.02 | S. cerevisiae deletion strains, locus YNL322C, strain KRE1, active compounds read low 0.987 | S. cerevisiae deletion strains, locus YNR049C, strain mso1, active compounds read low 1.02 | S. cerevisiae deletion strains, locus YNR052C, strain pop2, active compounds read low 0.986 | S. cerevisiae deletion strains, locus YOL006C, strain TOP1, active compounds read low 1 | S. cerevisiae deletion strains, locus YOL012C, strain htz1 1.43 | S. cerevisiae deletion strains, locus YOL147C, strain pex11, active compounds read low 0.978 | S. cerevisiae deletion strains, locus YOR001W, strain rrp6, active compounds read low 1.04 | S. cerevisiae deletion strains, locus YOR061W, strain CKA2, active compounds read low 0.996 | S. cerevisiae deletion strains, locus YOR069W, strain VPS5, active compounds read low 1 | S. cerevisiae deletion strains, locus YOR070C, strain gyp1, active compounds read low 0.999 | S. cerevisiae deletion strains, locus YOR080W, strain dia2, active compounds read low 1.02 | S. cerevisiae deletion strains, locus YOR083W, strain WHI5, active compounds read low 1.01 | S. cerevisiae deletion strains, locus YOR106W, strain vam3, active compounds read low 1.05 | S. cerevisiae deletion strains, locus YOR136W, strain idh2, active compounds read low 0.997 | S. cerevisiae deletion strains, locus YOR144C, strain elg1, active compounds read low 0.98 | S. cerevisiae deletion strains, locus YOR184W, strain ser1, active compounds read low 1 | S. cerevisiae deletion strains, locus YOR231W, strain MKK1, active compounds read low 0.959 | S. cerevisiae deletion strains, locus YOR265W, strain rbl2, active compounds read low 1 | S. cerevisiae deletion strains, locus YOR270C, strain vph1, active compounds read low 1.02 | S. cerevisiae deletion strains, locus YOR290C, strain snf2, active compounds read low 0.985 | S. cerevisiae deletion strains, locus YOR316C, strain cot1, active compounds read low 0.991 | S. cerevisiae deletion strains, locus YPL051W, strain arl3, active compounds read low 1.02 | S. cerevisiae deletion strains, locus YPL055C, strain LGE1, active compounds read low 1.04 | S. cerevisiae deletion strains, locus YPL078C, strain atp4, active compounds read low 1.04 | S. cerevisiae deletion strains, locus YPL106C, strain sse1, active compounds read low 1.02 | S. cerevisiae deletion strains, locus YPL240C, strain hsp82, active compounds read low 1.01 | S. cerevisiae deletion strains, locus YPL241C, strain CIN2, active compounds read low 0.992 | S. cerevisiae deletion strains, locus YPL256C, strain CLN2, active compounds read low 0.974 | S. cerevisiae deletion strains, locus YPR119W, strain clb2, active compounds read low 0.988 | S. cerevisiae deletion strains, locus YPR141C, strain kar3, active compounds read low 0.965 | S. cerevisiae deletion strains, locus YPR163C, strain tif3, active compounds read low 0.982 | S. cerevisiae deletion strains, locus YPR167C, strain met16, active compounds read low 0.973 | S. cerevisiae deletion strains, strain wtn01, active compounds read low 0.989 | S. cerevisiae strains, strain wild type, active compounds read low 0.999
